Screens: PubChem BioAssay, The Scripps Research Institute Molecular Screening Center
GPR151 ag – activates the human receptor GPR151; PathHunter beta-arrestin GPR151 cells, luminescence; activation, % at 11.2 µM; 650,000 tested, 1% active; Q8TDV0; AID 1508602; in the data active = activation above about 4.9%;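 note: 0% = median of compound wells and 100% = cells with positive control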
MITF primary – inhibitors of human MITF; O75030; AlphaScreen MITF homodimerization, bead proximity signal; inhibition, % at 2.6 µM; 650,000 tested, 0.91% active; AID 1259374; in the data active = inhibition above about 50%;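 note: 0% = vehicle wells with protein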
FBW7 act – human FBW7 E3 ligase activation, primary screen. Q969H0. AlphaScreen FBW7–phospho-cyclin E peptide binding, activator screen. normalized activity (activation), % at 26.1 µM. 650,000 tested, 0.13% active; in the data active = normalized activity above about 1.9%;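 note: purified mutant Fbw7 with reduced substrate affinity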
Target sequence (Q969H0 whole entry, looked up): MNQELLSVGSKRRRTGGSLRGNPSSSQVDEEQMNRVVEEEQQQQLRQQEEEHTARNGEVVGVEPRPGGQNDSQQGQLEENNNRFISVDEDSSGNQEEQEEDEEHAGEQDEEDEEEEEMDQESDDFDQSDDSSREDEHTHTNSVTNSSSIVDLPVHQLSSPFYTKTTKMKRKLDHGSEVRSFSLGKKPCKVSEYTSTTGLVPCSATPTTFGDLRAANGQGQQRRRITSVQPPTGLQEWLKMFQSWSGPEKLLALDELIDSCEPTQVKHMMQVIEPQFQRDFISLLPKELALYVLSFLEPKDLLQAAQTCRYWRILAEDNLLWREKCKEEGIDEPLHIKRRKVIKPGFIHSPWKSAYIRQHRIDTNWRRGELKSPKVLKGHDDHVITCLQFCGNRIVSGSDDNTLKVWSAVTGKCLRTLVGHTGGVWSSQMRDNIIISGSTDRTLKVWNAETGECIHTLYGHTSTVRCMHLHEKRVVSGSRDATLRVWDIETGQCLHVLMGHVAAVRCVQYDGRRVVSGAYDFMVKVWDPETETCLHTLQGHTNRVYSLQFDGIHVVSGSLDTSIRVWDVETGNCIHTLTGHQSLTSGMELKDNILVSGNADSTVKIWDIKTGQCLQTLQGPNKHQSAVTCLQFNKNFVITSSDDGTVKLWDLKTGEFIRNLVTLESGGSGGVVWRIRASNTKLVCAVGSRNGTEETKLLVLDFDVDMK
TEAD-YAP block – TEAD-YAP interaction inhibition. HEK-TIYL cells, TEAD-Gal4/YAP UAS-luciferase luminescence. 640,000 tested, 1.4% active. AID 1259422. inhibition, % at 9.12 µM; in the data active = inhibition above about 32%;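 note: 0% = median of test compound wells and 100% = reference inhibitor wells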
Numbers without * were called inactive; ! = repeats disagree. Shown are actives, neighbours in structure and some others; about 3.5% of the full set was active somewhere.

SMILES | GPR151 ag | MITF primary | FBW7 act | TEAD-YAP block
CCCN(C(=O)c1coc(=O)c2ccccc12)c1ccccc1C | -0.7 | 1.3 | 0.1 | 38.2*
Cn1nnnc1Sc1ccc([N+](=O)[O-])cc1C(=O)Nc1ccc(C(F)(F)F)cc1 | 0.9 | -8.6 | -0.1 | 49.6*
O=C(NCc1ccccc1)c1ccc2c(c1)OCO2 | -0.5 | -7.8 | -0.2 | -16.8
Cc1ccc(NC(=O)Nc2ccnn2-c2cccc(C(=O)Nc3ccc(N4CCOCC4)cc3)c2)cc1[N+](=O)[O-] | 0.8 | 5.8 | -0.5 | -9.2
N#C/C(=C\c1ccc(OCC(=O)NCC2CCCO2)cc1)C(=O)NCCc1ccccc1 (stereo unspecified) | -0.1 | 7.7 | 2.0* | 0.5
CN(C)CC#CCOC(c1ccccc1)c1ccccc1 | -0.8 | 4.8 | -0.2 | -0.6
Clc1cccc(-n2ncc3c(NCCCn4ccnc4)ncnc32)c1 | -1.7 | -4.1 | -0.1 | 56.4*
c1ccc(-c2nc(NC3CC3)cc(-c3ccncc3)n2)nc1 | -0.2 | 16.2 | -0.8 | 31.8
O=C(c1ccc([N+](=O)[O-])cc1)N1CCCc2ccccc21 | -0.7 | 12.3 | -0.1 | -10.3
O=C1CCCN1CCn1cnc2c(NCc3nc4ccccc4[nH]3)nc(Nc3ccc4ncccc4c3)nc21 | -1.7 | 6.0 | -0.2 | 59.3*
Cc1cccc(CC(=O)Nc2cnn(-c3cccc(C(=O)N4CCNC(=O)CC4)c3)c2)c1 | 3.6 | 39.4 | 4.3* | 5.6
FC(F)(F)C1=Nc2cc(Cl)c(Cl)cc2N=C(c2cccs2)C1 | -0.4 | -5.7 | 0.0 | 36.8*
COc1ccc(-c2cn3c4ccccc4n(CCN4CCCCC4)c3n2)cc1 | -1.8 | 2.2 | 0.6 | -3.8
Nc1nonc1C(=O)N/N=C/c1ccccc1O | -3.0 | 62.6* | -0.3 | 2.5
CC1=NN(c2cccc(C(=O)O)c2)C(=O)/C1=C\c1ccc(-c2ccc(Cl)c(C(=O)O)c2)o1 | 3.1 | 73.7* | -0.8 | 8.6
COc1ccc(CCNc2ncnc3sc(C)cc23)cc1OC | 2.9 | -10.1 | -0.1 | 61.0*
OCC1(Cc2ccccc2)CCN(Cc2cccc3nonc23)CC1 | 2.2 | 0.0 | -0.2 | 1.6
Oc1ccc(-c2nc(-c3ccc(Br)cc3)no2)cc1 | -7.9 | 1.7 | 0.0 | 49.7*
COc1cc(/C=C2/C(=O)N(c3cccc(Cl)c3)N=C2C)ccc1Oc1ccc([N+](=O)[O-])cc1C(F)(F)F | -1.0 | -9.1 | 0.1 | 42.2*
CCC1CCCCN1C1CC(=O)N(c2ccc(C)cc2)C1=O (stereo unspecified) | 0.6 | -5.7 | -0.1 | -0.3
Cc1ccc(NC(=O)CCOc2ccccc2)cc1Cl | -0.2 | 9.6 | 2.4* | -23.1
COc1ccc(-c2csc(N)n2)c(F)c1 | -0.3 | 0.5 | 0.0 | -32.9
Oc1c(Cl)cc(CN2CCCC2)c2cccnc12 | -1.3 | 112.8* | -0.7 | 93.4*
Cc1ccc(NC(=O)Cn2ccn(Cc3ccccc3)c(=O)c2=O)cc1 | 1.3 | -0.4 | -0.1 | 0.0
O=C(Nc1ncc(Cc2ccccc2Cl)s1)c1cccc2ccccc12 | -0.6 | -14.9 | -0.1 | 35.2*
SMILES | GPR151 ag | MITF primary | FBW7 act | TEAD-YAP block
COc1ccc(S(=O)(=O)Nc2cc(Cl)ccc2OC)cc1 | -2.9 | 3.0 | 0.5 | 61.3*
COc1ccc(-c2nc(Nc3ccc(N4CCOCC4)cc3)c3ncn(-c4ccsc4)c3n2)cn1 | -0.6 | -2.3 | -0.1 | 44.7*
O=C1NC2(CCN(C(=O)c3csc4c3CCCC4)CC2)Nc2ccccc21 | -1.3 | 20.6 | -0.1 | 40.4*
CCC(=O)NC(c1cccs1)c1ccc2cccnc2c1O (stereo unspecified) | 1.0 | 30.2 | -0.8 | 76.6*
COc1cc(Br)c(/C=C(\C#N)c2nc3ccccc3[nH]2)cc1OC | 0.9 | -6.5 | 0.5 | -21.4
COc1ccc(C(=O)Nc2sc3c(c2C(=O)O)CC(C)(C)OC3)cc1OC | 0.1 | -18.2 | -0.1 | 40.1*
CCOC(=O)c1cccc2c1N[C@@H](c1ccc(C(=O)O)cc1)[C@H]1CC=C[C@@H]21 | -0.1 | 76.3* | -0.7 | 7.8
Cc1cc(C(=O)NCC2CCCN(S(=O)(=O)c3ccsc3)C2)no1 (stereo unspecified) | 0.6 | 9.3 | 0.3 | -7.0
Cc1nc2c(c(C)c1CCC(=O)N1CCCCCC1)c(=O)n(C)c(=O)n2C | -0.4 | -0.3 | 0.1 | 50.7*
CCOc1ccc(C(=O)Nc2cc3nn(-c4ccc(C)cc4)nc3cc2C)cc1Cl | 0.7 | 1.5 | -0.1 | -4.0
O=c1[nH]nc(Cc2ccccc2)c2ccccc12 | 0.2 | 4.1 | 0.0 | -12.9
C#CCOc1cc(Br)c(/C=C2/NC(=O)NC2=O)cc1OCC | 0.3 | -6.3 | -0.1 | 32.5*
COCCNc1c(-c2ccc(N(C)C)cc2)nc2cnccn12 | -1.4 | -20.3 | 0.1 | -59.5
Cc1cc(C(=O)N/N=C/c2cc([N+](=O)[O-])ccc2O)n[nH]1 | 0.6 | 58.6* | -0.9 | 8.9
COc1cccc(NC(=O)C(=O)NCC2CCCN2S(=O)(=O)c2ccccc2)c1 (stereo unspecified) | 1.8 | -5.1 | 0.1 | -55.3
CC(=O)Nc1cccc(NC(=S)Nc2ccc(S(N)(=O)=O)cc2)c1 | -0.5 | -2.2 | -0.2 | 1.2
CCc1c(C)sc2ncn3c(=O)n(CCN4CCCC4)nc3c12 | 0.4 | 17.6 | 20.5* | 1.1
COc1ccc(N2C(=O)/C(=C\c3ccc([N+](=O)[O-])s3)C(=O)NC2=S)cc1 | -1.1 | 58.8* | 0.1 | -4.1
Cc1cc(/C=C2\C(=O)NC(=S)N(c3ccc(F)cc3)C2=O)c(C)n1-c1cccnc1 | -1.9 | 109.8* | -0.1 | 0.0
OCC1CCCN1c1nc(Nc2ccc3c(c2)OCO3)c2ncn(-c3ccsc3)c2n1 (stereo unspecified) | -1.6 | 22.1 | -0.1 | 34.3*
COc1ccc(S(=O)(=O)Nc2cccc(SC)c2)cc1C | -0.4 | 9.8 | 0.0 | 2.8
CCC(CO)Nc1ccc2ncc(-c3cccc(CO)c3)n2n1 (stereo unspecified) | -0.3 | -13.9 | -0.1 | 48.0*
CC1CCCN(c2cc(NCCO)c3c4c(onc24)-c2ccccc2C3=O)C1 (stereo unspecified) | -1.5 | 25.7 | -0.5 | 33.7*
COc1ccc(OC)c(NC(=O)COc2cc(C)ccc2C(C)C)c1 | -1.6 | -3.5 | -0.1 | -7.7
O=c1[nH]c(=S)[nH]c(O)c1C=Nc1ccc(S(=O)(=O)NCc2ccccc2)cc1 | 0.8 | 16.1 | 0.2 | -3.1
SMILES | GPR151 ag | MITF primary | FBW7 act | TEAD-YAP block
CCn1c(SCc2ccc([N+](=O)[O-])cc2)nc2c(c1=O)SCC2 | 2.9 | -5.8 | 0.0 | -1.7
Cc1cc(C)c(NC(=O)CC2Sc3ccccc3NC2=O)c(Cl)c1 (stereo unspecified) | 0.6 | 8.5 | 0.2 | 37.1*
Cc1cccc(NC(=O)CSc2nsc(SCC(=O)Nc3cccc(C)c3)n2)c1 | -0.8 | -6.2 | 0.1 | -2.0
Cc1ccc2oc(-c3cccc(NC(=S)NC(=O)c4cncc(Br)c4)c3)nc2c1 | -1.1 | 12.3 | 0.2 | -50.0
Cc1cc(C)cc(-n2cnc3cc(C(=O)NCc4ccc5c(c4)OCO5)ccc32)c1 | -1.1 | -15.8 | 0.0 | -3.1
CCc1ccc(C2=CC(c3ccc(OC)c(OC)c3OC)n3ncnc3N2)cc1 (stereo unspecified) | -0.1 | 5.0 | -0.1 | 47.2*
Cn1c(=O)c(=O)n(C)c2cc(S(=O)(=O)N3CCc4ccccc43)ccc21 | 0.1 | 14.2 | -0.2 | -2.8
CN(C1=C(Cl)C(=O)N(c2cccc(Cl)c2)C1=O)c1ccccc1 | 0.9 | 19.2 | 0.0 | 32.7*
